PubChem BioAssay
Values joined by “and” are separate entries in the source; they are usually repeats but may differ in a detail not shown here. Equal values may be shown once. Active and inactive are the calls of the source.

Columns and labels:
[1] = tested on: Plasmodium falciparum Sir2 (PF13_0152, Sir2A); assay: pfSir2 binders on small-molecule microarrays, primary screen, biochemical, small-molecule microarray, 635 nm fluorescence (AID 1098); settings: small-molecule microarray binding, fluorescence 635 nm; higher = more signal;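 further: score merges spot fluorescence intensity with its signal-to-noise ratio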
[2] = small-molecule microarray binders of probe aDKK1, primary screen, biochemical, biotinylated probe, 635/667 nm fluorescence (AID 1099); settings: higher = more signal;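 further: score merges 667nm spot fluorescence with signal to noise across triplicate slides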
[3] = small-molecule microarray binders of probe aCHRDL2, primary screen, biochemical, biotinylated probe, 635/667 nm fluorescence (AID 1100); settings: higher = more signal
[4] = splicing luciferase reporter signal modulators, primary screen, spliceosome inhibition project, cell-based, HEK293, splice +/- reporter (AID 1101); settings: luminescence, 24 h, higher = more signal, called active from +8 up or from −8 down;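 further: HEK293 cells carrying a splicing-competent luciferase reporter gene; test concentration not given here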
[5] = molecular target: Fibroblast growth factor 10 (Homo sapiens) (UniProt O15520); assay: FGF10 binders on small-molecule microarrays, primary screen, biochemical, small-molecule microarray, 635 nm fluorescence (AID 1102); settings: FGF10 binding, fluorescence 635 nm, higher = more signal
Fibroblast growth factor 10 (Homo sapiens), sequence (O15520 whole entry, looked up): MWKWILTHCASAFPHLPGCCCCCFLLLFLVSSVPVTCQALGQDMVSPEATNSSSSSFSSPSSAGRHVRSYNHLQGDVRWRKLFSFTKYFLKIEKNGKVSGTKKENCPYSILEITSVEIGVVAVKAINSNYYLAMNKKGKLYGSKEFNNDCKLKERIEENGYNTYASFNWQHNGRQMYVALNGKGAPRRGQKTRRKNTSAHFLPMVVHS

[6] = tested on: glycogen synthase kinase-3 (GSK3A per assay name; protocol says GSK3B); assay: GSK3 binders on small-molecule microarrays, primary screen, biochemical, small-molecule microarray, 635 nm fluorescence, GSK3A (AID 1103); settings: small-molecule microarray binding, fluorescence 635 nm; higher = more signal; further: the record names both GSK3A and GSK3B
[7] = molecular target: Epidermal growth factor receptor (Homo sapiens) (UniProt P00533); assay: EGFR binders on small-molecule microarrays, primary screen, biochemical, small-molecule microarray, 635 nm fluorescence (AID 1104); settings: EGFR binding, higher = more signal;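 further: score merges 667 nm emission intensity with spot signal to noise over triplicate slides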
Epidermal growth factor receptor (Homo sapiens), sequence (P00533 whole entry, looked up): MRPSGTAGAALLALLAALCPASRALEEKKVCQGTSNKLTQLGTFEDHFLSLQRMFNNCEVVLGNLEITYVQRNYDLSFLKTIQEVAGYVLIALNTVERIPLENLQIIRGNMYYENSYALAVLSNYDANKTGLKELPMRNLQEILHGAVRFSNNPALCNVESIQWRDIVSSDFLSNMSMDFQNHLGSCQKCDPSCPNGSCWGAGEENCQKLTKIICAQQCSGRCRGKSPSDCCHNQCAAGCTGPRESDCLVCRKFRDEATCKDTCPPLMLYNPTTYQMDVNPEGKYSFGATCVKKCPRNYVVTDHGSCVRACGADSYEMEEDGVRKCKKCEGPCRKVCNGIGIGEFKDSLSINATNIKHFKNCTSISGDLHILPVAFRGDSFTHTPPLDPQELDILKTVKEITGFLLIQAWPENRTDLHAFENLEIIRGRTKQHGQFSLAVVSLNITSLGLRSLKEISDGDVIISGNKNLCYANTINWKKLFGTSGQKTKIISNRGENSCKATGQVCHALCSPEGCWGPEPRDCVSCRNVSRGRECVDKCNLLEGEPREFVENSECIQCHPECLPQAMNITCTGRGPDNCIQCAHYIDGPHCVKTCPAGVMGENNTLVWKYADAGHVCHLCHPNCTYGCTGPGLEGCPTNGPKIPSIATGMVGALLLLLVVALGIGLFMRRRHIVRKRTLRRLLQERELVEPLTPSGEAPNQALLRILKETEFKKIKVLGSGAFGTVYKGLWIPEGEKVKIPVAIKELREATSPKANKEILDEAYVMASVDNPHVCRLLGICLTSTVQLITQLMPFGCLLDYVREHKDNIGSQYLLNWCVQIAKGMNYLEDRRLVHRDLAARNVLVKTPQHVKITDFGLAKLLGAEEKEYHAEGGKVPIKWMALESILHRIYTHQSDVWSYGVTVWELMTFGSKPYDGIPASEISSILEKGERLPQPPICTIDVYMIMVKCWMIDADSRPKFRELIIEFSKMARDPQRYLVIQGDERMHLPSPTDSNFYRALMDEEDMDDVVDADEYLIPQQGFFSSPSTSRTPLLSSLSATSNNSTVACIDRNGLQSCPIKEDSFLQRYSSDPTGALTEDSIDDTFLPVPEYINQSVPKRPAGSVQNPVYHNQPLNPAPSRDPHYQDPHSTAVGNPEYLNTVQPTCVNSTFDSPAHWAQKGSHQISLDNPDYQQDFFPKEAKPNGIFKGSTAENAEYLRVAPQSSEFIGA

[8] = molecular target: Follistatin-related protein 3 (Homo sapiens) (UniProt O95633); assay: FSTL3 binders on small-molecule microarrays, primary screen, biochemical, small-molecule microarray, 635 nm fluorescence (AID 1105); settings: FSTL3 binding, higher = more signal;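 further: score merges emission near 667 nm and signal to noise per printed spot across three slides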
Follistatin-related protein 3 (Homo sapiens), sequence (O95633 whole entry, looked up): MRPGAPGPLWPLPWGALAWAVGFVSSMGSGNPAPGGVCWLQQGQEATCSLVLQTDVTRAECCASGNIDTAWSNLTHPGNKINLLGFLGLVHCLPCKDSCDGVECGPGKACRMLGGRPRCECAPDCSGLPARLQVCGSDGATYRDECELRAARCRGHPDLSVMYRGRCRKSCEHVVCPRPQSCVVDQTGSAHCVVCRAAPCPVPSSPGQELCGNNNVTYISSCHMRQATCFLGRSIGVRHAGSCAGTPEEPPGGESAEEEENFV

[9] = molecular target: Dickkopf-related protein 1 (Homo sapiens) (UniProt O94907); assay: DKK1 binders on small-molecule microarrays, primary screen, biochemical, small-molecule microarray, 635 nm fluorescence scan (AID 1106); settings: DKK1 binding, higher = more signal;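 further: score merges emission near 667 nm with signal to noise over three replicate slides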
Dickkopf-related protein 1 (Homo sapiens), sequence (O94907 whole entry, looked up): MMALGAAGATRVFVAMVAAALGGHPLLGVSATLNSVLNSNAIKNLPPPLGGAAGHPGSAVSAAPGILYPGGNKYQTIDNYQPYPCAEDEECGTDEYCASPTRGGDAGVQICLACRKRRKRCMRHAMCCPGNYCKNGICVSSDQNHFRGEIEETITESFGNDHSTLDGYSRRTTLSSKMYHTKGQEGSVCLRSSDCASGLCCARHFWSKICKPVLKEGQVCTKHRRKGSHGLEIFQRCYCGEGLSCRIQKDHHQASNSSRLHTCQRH

[10] = tested on: Inhibin beta A chain (activin A); assay: INHBA (activin A) binders on microarrays, primary screen, biochemical, small-molecule microarray, 635 nm fluorescence scan (AID 1107); settings: small-molecule microarray binding, higher = more signal;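 further: mouse activin A protein probed at 4.33 µg/mL on printed slides; score merges bound-protein fluorescence near 667 nm with spot signal-to-noise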
[11] = tested on: Human papillomavirus type 1a protein E7 (residues 44-93); assay: HPV1a E7 fragment binders on microarrays, primary screen, biochemical, small-molecule microarray, residues 44-93, 635 nm fluorescence (AID 1108); settings: small-molecule microarray binding, fluorescence 635 nm; higher = more signal;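 further: E7 fragment applied at 1 µg/mL in TBST for 1 h at 4 C; score combines spot fluorescence with its signal to noise ratio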
[12] = modulators of HCV replicon luciferase signal, primary screen, HCV replication inhibitor project, Huh7 cells, luciferase reporter (AID 1109); settings: 48 h, higher = more signal;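 further: huh7 hepatoma cells harbouring a luciferase neomycin HCV replicon reporter; luciferase luminescence as measure of HCV replicon replication; test concentration not given here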
[13] = molecular target: Left-right determination factor 2 (Homo sapiens) (UniProt O00292); assay: LEFTY2 binders on small-molecule microarrays, primary screen, biochemical, small-molecule microarray, 635 nm fluorescence scan (AID 1110); settings: LEFTY2 binding, higher = more signal
Left-right determination factor 2 (Homo sapiens), sequence (O00292 whole entry, looked up): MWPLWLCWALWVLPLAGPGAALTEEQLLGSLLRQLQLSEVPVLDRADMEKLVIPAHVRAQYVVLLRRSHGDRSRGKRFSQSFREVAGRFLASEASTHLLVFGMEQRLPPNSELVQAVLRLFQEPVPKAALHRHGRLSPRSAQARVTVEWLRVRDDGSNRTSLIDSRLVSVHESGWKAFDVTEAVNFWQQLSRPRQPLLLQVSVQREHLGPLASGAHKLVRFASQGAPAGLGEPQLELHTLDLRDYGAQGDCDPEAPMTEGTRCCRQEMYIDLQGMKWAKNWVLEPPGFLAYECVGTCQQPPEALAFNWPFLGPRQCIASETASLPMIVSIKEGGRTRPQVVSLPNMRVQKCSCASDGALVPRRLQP

[14] = molecular target: Calmodulin-1 (Homo sapiens) (UniProt P0DP23); assay: CALM1 binders on microarrays, EGTA buffer, profiling panel, biochemical, small-molecule microarray, Cy5-labelled CALM1 (AID 1111); settings: Cy5-CALM1 binding fluorescence, higher = more signal;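 further: labelled calmodulin applied in Tris saline Tween buffer holding calcium plus EGTA and DTT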
[15] = molecular target: Calmodulin-1 (Homo sapiens) (UniProt P0DP23); assay: calcium-bound CALM1 binders on microarrays, profiling panel, artefact control for SMM control-protein annotation, biochemical, small-molecule microarray, Cy5-labelled CALM1, plus calcium (AID 1112); settings: Cy5-CALM1 binding fluorescence, higher = more signal;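 further: score merges spot fluorescence with signal to noise from triplicate slides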
[16] = small-molecule microarray binders of probe aWnt5a, primary screen, biochemical, biotinylated probe, 635/667 nm fluorescence (AID 1113); settings: higher = more signal;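 further: score merges 667 nm fluorescence intensity with signal-to-noise per printed feature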
[17] = small-molecule microarray binders of probe aShh, primary screen, biochemical, biotinylated probe, 635/667 nm fluorescence (AID 1114); settings: higher = more signal;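 further: probe is biotin-labelled aShh protein from a stem cell growth factor screen; measures binding of labelled protein to compounds printed on the slide; score merges feature fluorescence at 667 nm with signal-to-noise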
[18] = small-molecule microarray binders of probe aNog, primary screen, biochemical, biotinylated probe, 635/667 nm fluorescence (AID 1115); settings: higher = more signal;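 further: probe is biotinylated aNog protein used at 0.15 µg/mL for 1 h at 4 C; z-score combines 667 nm fluorescence of each spot with its signal to noise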
[19] = molecular target: Torsin-1A-interacting protein 1 (Homo sapiens) (UniProt Q5JTV8); assay: LAP1 binders from COS7 cell lysate, primary screen, small-molecule microarray, 635/667 nm fluorescence (AID 1116); settings: COS7-hLAP1 lysate binding, 635 nm fluorescence, higher = more signal
Torsin-1A-interacting protein 1 (Homo sapiens), sequence (Q5JTV8 whole entry, looked up): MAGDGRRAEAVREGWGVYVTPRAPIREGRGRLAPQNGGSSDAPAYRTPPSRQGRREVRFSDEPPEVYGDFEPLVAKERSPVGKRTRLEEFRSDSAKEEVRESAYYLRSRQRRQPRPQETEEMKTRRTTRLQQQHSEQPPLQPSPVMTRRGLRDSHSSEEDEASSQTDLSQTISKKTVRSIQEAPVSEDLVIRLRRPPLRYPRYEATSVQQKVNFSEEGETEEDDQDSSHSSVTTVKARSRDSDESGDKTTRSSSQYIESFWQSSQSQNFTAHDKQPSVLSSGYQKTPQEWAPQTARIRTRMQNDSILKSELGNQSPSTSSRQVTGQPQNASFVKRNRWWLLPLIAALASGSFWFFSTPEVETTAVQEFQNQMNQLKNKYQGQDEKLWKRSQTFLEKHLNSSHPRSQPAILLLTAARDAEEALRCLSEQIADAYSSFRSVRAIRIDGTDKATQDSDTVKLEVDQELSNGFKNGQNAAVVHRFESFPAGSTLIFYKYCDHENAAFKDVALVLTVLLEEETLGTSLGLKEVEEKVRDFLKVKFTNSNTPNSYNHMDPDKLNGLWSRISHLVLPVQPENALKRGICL

[20] = molecular target: Alpha-bungarotoxin (Bungarus multicinctus) (UniProt P60615); assay: alpha-bungarotoxin binders on microarray, profiling panel, artefact control for SMM control protein annotation, biochemical, small-molecule microarray, Alexa647 label, 635/667 nm fluorescence (AID 1117); settings: alpha-BTX-A647 binding fluorescence, higher = more signal
Alpha-bungarotoxin (Bungarus multicinctus), sequence (P60615 whole entry, looked up): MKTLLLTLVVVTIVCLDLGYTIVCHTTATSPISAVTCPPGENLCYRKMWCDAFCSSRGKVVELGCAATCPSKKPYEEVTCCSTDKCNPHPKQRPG

Compound	composite z-score [1]	composite z-score [2]	composite z-score [3]	z-score [4]	composite z-score [5]	composite z-score [6]	composite z-score [7]	composite z-score [8]	composite z-score [9]	composite z-score [10]	composite z-score [11]	z-score [12]	composite z-score [13]	composite z-score [14]	composite z-score [15]	composite z-score [16]	composite z-score [17]	composite z-score [18]	composite z-score [19]	composite z-score [20]
C[C@@H]1CC[C@H]2C(=O)N3[C@@H](CC[C@@H](C)[C@@H]3c3ccc(-c4ccco4)cc3)C(=O)N2[C@H]1c1ccc(-c2ccco2)cc1	1.22 and 1.69	0.289 and 0.596	0.0051 and 1.11	-0.328 (inactive) and -1.24 (inactive)	0.765 and 1.37	1.32 and 1.28	0.737 and 1.7	1.36 and 1.4	1.25 and 1.68	1.01 and 1.92	-0.496 and 0.292	-0.207 and -0.734	0.714 and 1.31	1.07 and -0.328	-0.355 and -1.5	-0.113 and 0.0579	0.166 and -0.0626	0.274 and 0.223	1.07 and 0.704	1.92 and 3.43
CCOC(=O)c1ccc(NC(=O)O[C@H]2[C@H](OC(=O)Nc3ccccc3)[C@@H](OC(=O)Nc3ccccc3)[C@@H](OC)O[C@@H]2CO)cc1	1.54 and 1.64	1	0.861 and 0.911	1.59 (inactive) and -0.984 (inactive)	1.13 and 1.42	1.24 and 1.34	0.329 and 0.0234	1.34 and 1.42	0.414 and 0.17	0.375 and 0.563	0.249 and 1.18	-3.3 and -1.82	0.772 and 0.53	2.04 and 1.81	0.114 and -0.0271	0.0618 and 0.199	0.613 and 0.204	1.32 and 0.386	1.2 and 1.5	2.04 and 1.85
COC(=O)C1=C(C)N(Cc2ccccc2)C2=C3C(=O)CCC[C@@H]3[C@@](O)(C(=O)OC)C(=O)N2[C@@H]1c1ccccc1	0.464 and -0.773	0.0021 and -0.0015	-0.334 and -0.299	0.732 (inactive) and -1.28 (inactive)	0.887 and 0.389	0.379 and 0.224	0.459 and 0.433	0.843 and 0.284	0.641 and 0.516	0.177 and 0.506	-0.0225 and -0.0706	-0.571 and -2.09	0.278 and 0.372	-0.255 and -0.674	-0.361 and -0.0671	-0.144 and -0.0185	-0.182 and 0.187	-0.424 and 0.0775	0.617 and 0.179	0.187 and -0.503
COC(=O)c1c2oc(c1C(=O)OC)C(=O)N[C@@H](Cc1ccccc1)Cn1cc(nn1)C1(CCCCC1)NC(=O)N[C@H](CO)CC2	0.582 and 0.45	0.407 and -0.327	-0.287 and -0.366	-0.55 (inactive) and -1.56 (inactive)	1.16 and 0.505	0.86 and 0.41	0.158 and 0.198	0.794 and 0.388	0.749 and 0.194	0.728 and -0.0236	0.773 and 0.664	-0.16 and -0.583	0.564 and 0.328	0.0754 and -0.157	0.0102 and -0.607	-0.0403 and -0.0924	0.0684 and -0.0904	-0.0604 and 0.149	2.36 and 0.399	1.53 and 0.281
C=CCN(C(=O)C1N(CCOCCO)C(=O)C2C(C(=O)O)C3C=CC21O3)c1ccc(OC)cc1 (stereo not given)	-0.703 and 0.492	0.0448 and 0.214	0.787 and 1.07	0.503 (inactive) and 0.116 (inactive)	-1.53 and -1.43	-0.805 and -0.855	-1.33 and -3.15	-2.58 and -2.06	-1.83 and -2.76	-3.52 and -4.08	-0.754 and -1.72	0.51 and -0.102	-2.03 and -2.77	-0.315 and -1.35	0.538 and -0.237	-0.2 and -0.214	-0.221 and -0.195	0.406 and 0.669	1.38 and -0.149	-1.18 and -2.65
CC[C@@H]1C(Sc2ccccc2)C(C(=O)O)[C@H](c2ccc(C)cc2)N1S(=O)(=O)c1ccc(C)cc1 (stereo not given in full)	1.68 and 1.07	0.46 and -0.127	0.731 and 0.46	-0.0623 (inactive) and -0.895 (inactive)	0.617 and 0.881	0.414 and 1.14	-0.233 and 0.267	0.437 and 0.874	-0.72 and 0.0831	0.653 and 0.302	1.1 and 1.34	-0.17 and -0.556	-0.311 and 0.047	1.98 and 1.65	0.345 and 0.527	0.138 and 0.155	0.108 and 0.116	0.942 and 0.002	1.06 and 1.19	0.836 and 1.14
C=CCN(C(=O)C(c1cccs1)N(C(=O)/C=C\C(=O)O)c1c(Cl)cccc1CO)c1ccc(OC)cc1 (stereo not given)	1.67 and 0.504	0.218 and 1.01	1.24 and 1.27	-1.13 (inactive) and -0.482 (inactive)	-1.5 and -1.19	-0.625 and -0.907	-2.29 and -1.02	-2.23 and -1.78	-4.06 and -2.06	-0.828 and -0.09	-0.523 and -0.539	-0.16 and -0.604	-2.96 and -1.51	-0.0794 and -0.107	1.06 and 0.804	-0.285 and -0.096	-0.0011 and 0.173	0.709 and -0.0216	1.81 and -0.188	-1.73 and -0.053
C=C[C@@H](OC)[C@H](O)c1ccc(OCCO)cc1	1.43 and -0.202	0.644 and -0.649	0.75 and 0.283	-0.462 (inactive) and -2.83 (inactive)	-0.72 and -1.24	-0.586 and -1.15	-1.55 and -0.957	-0.782 and -0.109	-1.06 and -0.955	-0.294 and -1.79	-0.796 and -1.11	0.241 and -0.0944	-1.42 and -0.132	-1.29 and -0.831	-0.778 and -0.247	-0.298 and -0.242	-0.221 and -0.138	-0.501 and -0.393	0.91 and -0.0877	-0.7 and -0.37
C=CCN(CCCCC)C(=O)C(c1cccs1)N(C(=O)/C=C\C(=O)O)c1ccc(CCO)cc1 (stereo not given)	0.274 and 0.158	-0.273 and -0.247	0.748 and 0.789	0.748 (inactive) and 0.709 (inactive)	-1.8 and -1.08	-1.01 and -0.785	-1.79 and -1.62	-1.87 and -1.55	-2.83 and -1.55	-2.66 and -1.26	0.0979 and -0.457	-0.779 and -0.741	-3.06 and -2.73	-0.783 and -0.531	0.0708 and 0.542	-0.284 and -0.211	0.289 and -0.154	-0.23 and -0.241	-0.755 and -0.0484	-0.89 and -0.874
C=CCN(C(=O)C(c1cccs1)N(C(=O)/C=C\C(=O)O)c1c(Cl)cccc1CO)C(C)(C)C (stereo not given)	1.25 and -0.0135	0.352 and 0.285	1.38 and 1.31	-0.321 (inactive) and -0.297 (inactive)	-2.54 and -1.41	-2.14 and -1.33	-2.12 and -2.63	-2.45 and -2.23	-3.69 and -3.04	-3.4 and -1.92	-1.05 and -0.821	-0.814 and -1.62	-4.4 and -3.37	-1.1 and -0.796	0.802 and 0.271	-0.304 and -0.202	-0.0769 and -0.138	-0.263 and -0.036	-1.05 and -1.62	-1.29 and -1.31
